In all, about 48,000 compounds went through this assay and about 13,000 (27%) showed an effect of 50% or more. This is one part of the list.
test system: Wolbachia pipientis; assay: Anti-Wolbachia Cell-Based Screen; assay type: functional; parameters: scale not given: in the data most compounds retested in dose-response had high values; settings: 5 µM

| SMILES | Percent Effect [%] |
| --- | --- |
| CCN1CCN(C(=O)CCC2CCN(C(C)CSC)CC2)CC1 (configuration not stated) | 2.757 |
| CC(=O)N1CCC(c2cc(C(F)(F)F)n3ccnc3n2)CC1 | 1.424 |
| COc1ccc(Oc2ncccc2NC(=O)N2CCOC(C)C2)cc1 (configuration not stated) | 2.088 |
| CCN(CC)Cc1nc2c(o1)CN(C(=O)c1ccncc1F)C2 | 11.31 |
| COc1c(NS(=O)(=O)c2cc(C)ccc2C)c(C)nn1C | 9.711 |
| CC1c2ncc(Cn3cccn3)n2CCN1Cc1ccccn1.O=C(O)C(F)(F)F.O=C(O)C(F)(F)F (configuration not stated) | 102.5 |
| CCn1cc(CN2CCCN(C(=O)c3ccoc3C)CC2)cn1 | 105.3 |
| COCC1CN(c2ncccn2)Cc2cnn(CC3CC3)c21 (configuration not stated) | 112.4 |
| O=C(c1ccccc1)N1CCC2(CC1)CC(Oc1ccccc1)CO2 (configuration not stated) | 2.639 |
| CCN(Cc1ccc(F)c(F)c1)Cc1nc2c(cnn2C)c(=O)[nH]1 | 128.6 |
| COCCN1CCn2c(CN(C)C(C)C)cnc2C1.O=C(O)C(F)(F)F.O=C(O)C(F)(F)F | 115.3 |
| CC1(C(=O)NCc2cc(F)cc(F)c2)CCOCC1 | 100.6 |
| CC(C)(C)c1noc(CCC(=O)N2CCNC(=O)C2)n1 | -18.81 |
| Cc1nn(CC(C)C)c(N(C)C)c1CNCc1ccccc1CO | 116.8 |
| CCOCC(=O)N1C[C@H]2CCC[C@@]2(COC)C1 | 105.6 |
| CC(C)c1n[nH]c(C2CN(C(=O)CCCn3cccn3)CCO2)n1 (configuration not stated) | -13 |
| OC(COc1ccccc1)CN1CCc2c(ncn2C2CC2)C1 (configuration not stated) | -5.117 |
| O=C(O)[C@@H]1CN(Cc2nc3ncccn3n2)C[C@H]1c1cccc(F)c1 | 4.961 |
| O=C1NCCN(C(=O)CN2CCOC2=O)C1c1cccc(F)c1 (configuration not stated) | 1.4 |
| CC(Oc1ccc(OCc2ncc(C(C)C)o2)cc1)C(N)=O (configuration not stated) | 3.924 |
| O=C(N1CCCO1)[C@@]12CCO[C@@H]1CCN(Cc1ccsc1)C2 | 127 |
| Cn1nc(CNC(=O)C2CC2)cc1C1CC1 | 4.922 |

| SMILES | Percent Effect [%] |
| --- | --- |
| Cc1ccnn1CCC(=O)N(Cc1ccsc1)CC(C)C | 6.512 |
| CC(C)(C)c1ccc(C2(C(=O)NCCCS(C)(=O)=O)CC2)cc1 | -6.927 |
| O=S(=O)(N1CCCCCC1)N1CCN(Cc2ccc(F)cc2Br)CC1 | 6.465 |
| Cc1c(C(=O)N2CC(C)(C)C2(C)C)nnn1-c1cccc2cnccc12 | -4.075 |
| COc1c(C)cnc(CN2CCC(N(C)C(=O)C(C)OC)CC2)c1C (configuration not stated) | 99.72 |
| O=C(Cc1ccccc1)NCCNCc1cccc(O)c1 | 87.97 |
| Cc1cc(C(=O)N2CCCN(Cc3nccn3C)CC2)no1 | 89.63 |
| CCn1cc(-c2c(C)c(C3CCOC(C)(C)C3)nc(N)c2C#N)cn1 (configuration not stated) | 115.2 |
| Cn1ccc(C(=O)NCc2ccc(CN3CCCCC3)cc2)cc1=O | 90.87 |
| O=C(NCc1ccco1)N1CCC(n2cc(-c3ccccn3)nn2)CC1 | 27.21 |
| CCN(CC)C(=O)N1CCN(C(=O)C2CCCc3[nH]ncc32)CC1 (configuration not stated) | -7.717 |
| CN(C)CCn1ccnc1C1CCN(C(=O)CCc2cccnc2)CC1 | -5.205 |
| Cc1cccc(N2CCN(CCNC(=O)C(C)n3cncn3)CC2)c1 (configuration not stated) | 8.571 |
| CNC(=O)[C@H]1C[C@@H]2CN(C(=O)c3cnc(C)cn3)C[C@@H]2N1C | 18.09 |
| CN(c1nc(CSc2nnc(Cn3cncn3)o2)cs1)C1CC1 | -4.174 |
| CCCc1cc(C(=O)NCCCC(=O)N2Cc3ccccc3C2)[nH]n1 | -1.2 |
| CCC(C)NC(=O)c1ccc(CNC(=O)CCC(C)C)cc1 (configuration not stated) | 19.34 |
| CCCn1nc(C)c(CN(CCN(C)C)Cc2ccccn2)c1C | 95.65 |
| Cc1ccc(NC(=O)N2CCC3(CCC(C(=O)N(C)C)O3)CC2)cc1 (configuration not stated) | 103.6 |
| Cc1ccc(C)c(NC(=O)Cn2nc(C)c(C#N)c2N)c1 | -3.359 |
| Cc1cnn(CC2CCCN2C(=O)c2ccc3[nH]c(=O)[nH]c3c2)c1 (configuration not stated) | 143.3 |
| Cn1cccc1C(=O)NCc1cnc2n1CCN(c1ccccn1)C2 | -1.189 |

| SMILES | Percent Effect [%] |
| --- | --- |
| O=C(c1ccccn1)N1CCC(Oc2cccnc2)CC1 | -15.11 |
| CC(C)c1nc(-c2cc(C(=O)O)c3ccccn23)cs1 | 13.08 |
| CC(=O)Nc1cc(C(=O)N2CCOCC2c2ccc(C)o2)ccc1F (configuration not stated) | -2.563 |
| CCc1cc(=O)[nH]c2nnc(SCC(=O)NC)n12 | -1.194 |
| CN(CCCc1cc(-c2ccc(F)cc2)n(C)n1)CC(=O)NC(N)=O | 129.4 |
| CC(C)c1cc(NCC2(CO)CCC2)ncn1 | -3.782 |
| O=C(NC1CC(=O)N(C2CC2)C1)c1cccs1 (configuration not stated) | 3.357 |
| CN(C)C(=O)Cc1nc(CN2CCCC2Cn2cncn2)cs1 (configuration not stated) | -5.183 |
| Cc1nc(CNC(C)c2cccc(S(=O)(=O)N(C)C)c2)no1 (configuration not stated) | -7.216 |
| Cc1nc(CN2CCOC(c3nc(C(C)C)n[nH]3)C2)oc1C (configuration not stated) | -6.661 |
| CCCN1Cc2ccccc2NC(=O)C12CCNC2 (configuration not stated) | 105.5 |
| Cc1cc(OC(F)F)c(C(=O)NCC(O)c2cccc(F)c2)s1 (configuration not stated) | -16.7 |
| Cc1nc(CC(=O)N2CCC(Nc3cccnn3)CC2)cs1 | 10.36 |
| Cc1nc(CNC(C(=O)N2CCOCC2)C(C)C)no1 (configuration not stated) | -7.712 |
| CN1CCCCC12CCN(c1nncs1)C2 (configuration not stated) | -10.05 |
| CCOc1ccccc1Oc1ccc(CN)cn1 | 5.762 |
| CC(C)N1[C@H](CN2CCCC2)C[C@@H]2CN(Cc3ccoc3)CC[C@@H]21.O=C(O)C(F)(F)F.O=C(O)C(F)(F)F.O=C(O)C(F)(F)F | -12.2 |
| O=S(=O)(Cc1ccccc1Cl)NC(CO)c1ccco1 (configuration not stated) | -8.194 |
| CC(Cc1ccccc1F)NC(=O)CCc1nc(-c2nnc[nH]2)no1 (configuration not stated) | 5.01 |
| O=C(CS(=O)(=O)c1cccc[n+]1[O-])NC1CCCc2ccccc21 (configuration not stated) | 4.468 |
| O=C(CSc1ccc2c(c1)OCCO2)NS(=O)(=O)c1ccccc1Cl | -4.158 |
| O=C1CCCCN1c1cccc(CNC2CCCC2)c1 | 0.3467 |

| SMILES | Percent Effect [%] |
| --- | --- |
| Cc1ccc(CNC2CCc3[nH]c(=O)ccc3C2)cc1C.O=C(O)C(F)(F)F (configuration not stated) | 104.8 |
| O=C(NC1CCN(c2ccccc2Br)C1)c1c[nH]nn1 (configuration not stated) | 111.1 |
| COCCCN1CCC(NC2CSCCc3ccccc32)CC1 (configuration not stated) | 3.161 |
| O=C(CC1CCCO1)Nc1cccc(N2CCN(CC3CC3)CC2)c1 (configuration not stated) | -9.056 |
| Cc1oc(-c2cccs2)nc1C(=O)N(C)C1(C#N)CCC1 | 6.807 |
| COc1ccc(F)c(-c2cc(C(=O)NC3CC3)ccn2)c1 | -1.956 |
| Cc1ncsc1C(=O)NC1CCN(CC(=O)N(C)C(C)(C)C#N)CC1 | -1.04 |
| CCCN1CCC(N2CCN(c3cc(C)nc(COC)n3)CC2)CC1 | -8.34 |
| COCc1ccc(C(=O)NS(=O)(=O)c2ccc3c(c2)CCC(=O)N3)cc1 | -28.72 |
| COc1ccc(CN2CCCC2)cc1Oc1ccc2c(c1)CC(CN)O2 (configuration not stated) | -16.95 |
| Cc1ccc(Cl)c(NC(=O)c2cccc(CN3CC[C@H](O)C3)c2)c1 | 25.72 |
| Cc1ccccc1N1CCN(C(=O)c2cscn2)C(C)C1 (configuration not stated) | 6.365 |
| CC(C)(C)NC(=O)[C@@H]1CNC[C@]12Cc1ccccc1C(=O)N2 | 114.2 |
| Cn1cc(CN2CCC3(C2)CN(Cc2ccsc2)C3)cn1.O=C(O)C(F)(F)F.O=C(O)C(F)(F)F | -10.11 |
| O=C(C1CC12CCC2)N1CCC(n2cc(-c3ccsc3)nn2)CC1 (configuration not stated) | -51.66 |
| COC(=O)c1sccc1NC(=O)C1CCCN1C(=O)c1ccco1 (configuration not stated) | -17.58 |
| CN(Cc1ccc(Br)o1)C(=O)Nc1cccnc1 | 14.31 |
| Cc1ccc(-n2cc(C)cn2)c(NC(=O)NC2(C)CCOC2)c1 (configuration not stated) | 1.139 |
| Cc1ccc(F)c(CNc2ccn(CCC(N)=O)n2)c1 | -13.86 |
| CN1CCCC1c1cccc(Cc2ccc(F)cc2)n1 (configuration not stated) | 109.9 |
| Cc1cc(=O)[nH]c(-n2nc(C)c(CCC(=O)NCc3ccco3)c2C)n1 | 133 |
| Cc1nc(C(=O)N2CCCC(c3ccc4sc(N)nc4n3)C2)co1 (configuration not stated) | 130.6 |

| SMILES | Percent Effect [%] |
| --- | --- |
| Cc1nc2c(c(=O)n1C)CCN(Cc1cc3cc[nH]c3cn1)CC2 | -4.621 |
| Cc1cc(CN(C)C(=O)c2cc(COc3ccccc3)[nH]n2)n[nH]1 | -16.83 |
| Cc1ccnc(N2CCC(NCCOc3ccccc3)CC2)n1 | -3.135 |
| CN(C)c1cncc(C2CCN(CC3(O)CCCCC3)CC2)n1 | 90.17 |
| O=C(O)CCc1cccc(C2CCCN2Cc2ccc(F)c(F)c2)n1 (configuration not stated) | -6.193 |
| Cc1ccsc1[C@@H]1CCN(C(=O)c2cc3ccccc3[nH]2)C[C@H]1O | -6.106 |
| Cc1csc(C(C)(C)NCCNS(C)(=O)=O)n1 | -2.878 |
| CSc1nnc(CNC(=O)Nc2ccccc2F)n1C | 133 |
| COc1cc(C)nc(N2CCN(C(=O)c3ccccc3C)CC2)n1 | 2.606 |
| NC(=O)C1CCCN(C(=O)c2cnc3c(cnn3C3CCCC3)c2)C1 (configuration not stated) | -9.879 |
| CCc1nc(CN(Cc2cccs2)CC2CCCO2)no1 (configuration not stated) | 3.529 |
| Cc1nnc2n1CC(CNCc1nc(-c3ccsc3)no1)CC2 (configuration not stated) | -10.67 |
| CCNC(=O)[C@@H]1C[C@H](N)CN1Cc1ccc2cccc(Cl)c2n1 | 33.76 |
| O=C(NC1CC1)N1CCC2(CC1)CC(N1CCOCC1)c1ccccc12.O=C(O)C(F)(F)F (configuration not stated) | 2.797 |
| C=C(C)COc1ccc(C(=O)NCCn2c(C)cc(C)nc2=O)cc1 | 3.763 |
| OC1CCN(Cc2c(-c3ccco3)[nH]c3ncccc23)CC1 | 97.96 |
| CS(=O)(=O)NCCC1CCCN(Cc2ccccc2F)C1 (configuration not stated) | -31.18 |
| Cc1ccccc1CN(Cc1ccc(S(C)(=O)=O)cc1)CC(C)C | 34.24 |
| CC(=O)N(C)Cc1ncn2c1CN(C(=O)CC1CC1)CCC2 | 104.9 |
